# In PMC11062922 (Nature Chemical Biology, 2023):
# Like-named read-outs stand apart in the source and are kept apart here.
# Experiments:
# NUAK1 = conditions: read-out: apparent Kd, n = 1
# PAK4 = conditions: read-out: apparent Kd, n = 1
# [1] = compound concentrations:100 nM and 1000 nM (sheet 'Lestaurtinib' of Supplementary Table 1),run:Lestaurtinib_02496_R2,Plate:MR013
# [2] = compound concentrations:100 nM and 1000 nM (sheet 'Lestaurtinib' of Supplementary Table 1),run:Lestaurtinib_02566_R2,Plate:MR014
# [3] = compound concentrations:100 nM and 1000 nM (sheet 'Lestaurtinib' of Supplementary Table 1),run:Lestaurtinib_02566_R3,Plate:MR014
# [4] = compound concentrations:100 nM and 1000 nM (sheet 'Lestaurtinib' of Supplementary Table 1),run:Lestaurtinib_02572_R2,Plate:MR015
# [5] = compound concentrations:100 nM and 1000 nM (sheet 'Lestaurtinib' of Supplementary Table 1),run:Lestaurtinib_02584_R2,Plate:MR017
# [6] = compound concentrations:100 nM and 1000 nM (sheet 'Lestaurtinib' of Supplementary Table 1),run:Lestaurtinib_02601_R1,Plate:MR018
# [7] = compound concentrations:100 nM and 1000 nM (sheet 'Lestaurtinib' of Supplementary Table 1),run:Lestaurtinib_02606_R1,Plate:MR019
# [8] = compound concentrations:100 nM and 1000 nM (sheet 'Lestaurtinib' of Supplementary Table 1),run:Lestaurtinib_02606_R3,Plate:MR019
# [9] = compound concentrations:100 nM and 1000 nM (sheet 'Lestaurtinib' of Supplementary Table 1),run:Lestaurtinib_02624_R2,Plate:MR020
# [10] = compound concentrations:100 nM and 1000 nM (sheet 'Lestaurtinib' of Supplementary Table 1),run:Lestaurtinib_02724_R1,Plate:MR021
# [11] = compound concentrations:100 nM and 1000 nM (sheet 'Lestaurtinib' of Supplementary Table 1),run:Lestaurtinib_02741_R1,Plate:MR023
# [12] = compound concentrations:100 nM and 1000 nM (sheet 'Lestaurtinib' of Supplementary Table 1),run:Lestaurtinib_02741_R3,Plate:MR023
# [13] = compound concentrations:100 nM and 1000 nM (sheet 'Lestaurtinib' of Supplementary Table 1),run:Lestaurtinib_02748_R1,Plate:MR024
# [14] = compound concentrations:100 nM and 1000 nM (sheet 'Lestaurtinib' of Supplementary Table 1),run:Lestaurtinib_02765_R1,Plate:MR026
# [15] = compound concentrations:100 nM and 1000 nM (sheet 'Lestaurtinib' of Supplementary Table 1),run:Lestaurtinib_02765_R3,Plate:MR026
# [16] = compound concentrations:100 nM and 1000 nM (sheet 'Lestaurtinib' of Supplementary Table 1),run:Lestaurtinib_02766_R1,Plate:MR027
substance,measurement,setting,value
Lestaurtinib,potency estimated from few doses,NUAK1; [1],0.0811 µM
same,potency estimated from few doses,NUAK1; [2],0.073 µM
same,potency estimated from few doses,NUAK1; [3],0.0853 µM
same,potency estimated from few doses,NUAK1; [4],0.0179 µM
same,potency estimated from few doses,"NUAK1; compound concentrations:100 nM and 1000 nM (sheet 'Lestaurtinib' of Supplementary Table 1),run:Lestaurtinib_02572_R3,Plate:MR015",0.0425 µM
same,potency estimated from few doses,"NUAK1; compound concentrations:100 nM and 1000 nM (sheet 'Lestaurtinib' of Supplementary Table 1),run:Lestaurtinib_02577_R2,Plate:MR016",0.113 µM
same,potency estimated from few doses,"NUAK1; compound concentrations:100 nM and 1000 nM (sheet 'Lestaurtinib' of Supplementary Table 1),run:Lestaurtinib_02577_R3,Plate:MR016",0.0736 µM
same,potency estimated from few doses,"NUAK1; compound concentrations:100 nM and 1000 nM (sheet 'Lestaurtinib' of Supplementary Table 1),run:Lestaurtinib_02584_R1,Plate:MR017",0.0894 µM
same,potency estimated from few doses,NUAK1; [5],0.0669 µM
same,potency estimated from few doses,"NUAK1; compound concentrations:100 nM and 1000 nM (sheet 'Lestaurtinib' of Supplementary Table 1),run:Lestaurtinib_02584_R3,Plate:MR017",0.134 µM
same,potency estimated from few doses,NUAK1; [6],0.142 µM
same,potency estimated from few doses,NUAK1; [7],0.0397 µM
same,potency estimated from few doses,"NUAK1; compound concentrations:100 nM and 1000 nM (sheet 'Lestaurtinib' of Supplementary Table 1),run:Lestaurtinib_02606_R2,Plate:MR019",0.058 µM
same,potency estimated from few doses,NUAK1; [8],0.092 µM
same,potency estimated from few doses,NUAK1; [9],0.0822 µM
same,potency estimated from few doses,"NUAK1; compound concentrations:100 nM and 1000 nM (sheet 'Lestaurtinib' of Supplementary Table 1),run:Lestaurtinib_02624_R3,Plate:MR020",0.0967 µM
same,potency estimated from few doses,NUAK1; [10],0.0597 µM
same,potency estimated from few doses,NUAK1; [11],0.165 µM
same,potency estimated from few doses,NUAK1; [12],0.0437 µM
same,potency estimated from few doses,NUAK1; [13],0.0523 µM
same,potency estimated from few doses,"NUAK1; compound concentrations:100 nM and 1000 nM (sheet 'Lestaurtinib' of Supplementary Table 1),run:Lestaurtinib_02748_R2,Plate:MR024",0.0402 µM
same,potency estimated from few doses,"NUAK1; compound concentrations:100 nM and 1000 nM (sheet 'Lestaurtinib' of Supplementary Table 1),run:Lestaurtinib_02752_R1,Plate:MR025",0.0561 µM
same,potency estimated from few doses,"NUAK1; compound concentrations:100 nM and 1000 nM (sheet 'Lestaurtinib' of Supplementary Table 1),run:Lestaurtinib_02752_R3,Plate:MR025",0.0641 µM
same,potency estimated from few doses,NUAK1; [14],0.0744 µM
same,potency estimated from few doses,NUAK1; [15],0.0644 µM
same,potency estimated from few doses,NUAK1; [16],0.0975 µM
same,potency estimated from few doses,"NUAK1; compound concentrations:100 nM and 1000 nM (sheet 'Lestaurtinib' of Supplementary Table 1),run:Lestaurtinib_02766_R3,Plate:MR027",0.0928 µM
same,potency estimated from few doses,"NUAK1; compound concentrations:100 nM and 1000 nM (sheet 'Lestaurtinib' of Supplementary Table 1),run:Lestaurtinib_02768_R2,Plate:MR028",0.0417 µM
same,potency estimated from few doses,"NUAK1; compound concentrations:100 nM and 1000 nM (sheet 'Lestaurtinib' of Supplementary Table 1),run:Lestaurtinib_02768_R3,Plate:MR028",0.0487 µM
same,potency estimated from few doses,"NUAK1; compound concentrations:100 nM and 1000 nM (sheet 'Lestaurtinib' of Supplementary Table 1),run:Lestaurtinib_02795_R1,Plate:MR022",0.0628 µM
same,potency estimated from few doses,"NUAK1; compound concentrations:100 nM and 1000 nM (sheet 'Lestaurtinib' of Supplementary Table 1),run:Lestaurtinib_02795_R2,Plate:MR022",0.0386 µM
same,potency estimated from few doses,"NUAK1; compound concentrations:100 nM and 1000 nM (sheet 'Lestaurtinib' of Supplementary Table 1),run:Lestaurtinib_02795_R3,Plate:MR022",0.165 µM
same,potency estimated from few doses,"NUAK1; compound concentrations:100 nM and 1000 nM (sheet 'Lestaurtinib' of Supplementary Table 1),run:Lestaurtinib_02802_R1,Plate:MR029",0.0722 µM
same,potency estimated from few doses,"NUAK1; compound concentrations:100 nM and 1000 nM (sheet 'Lestaurtinib' of Supplementary Table 1),run:Lestaurtinib_02802_R3,Plate:MR029",0.0449 µM
same,potency estimated from few doses,"NUAK1; compound concentrations:100 nM and 1000 nM (sheet 'Lestaurtinib' of Supplementary Table 1),run:Lestaurtinib_02896_R1,Plate:MR030",0.0525 µM
same,potency estimated from few doses,"NUAK1; compound concentrations:100 nM and 1000 nM (sheet 'Lestaurtinib' of Supplementary Table 1),run:Lestaurtinib_02896_R3,Plate:MR030",0.0551 µM
same,potency estimated from few doses,"NUAK1; compound concentrations:100 nM and 1000 nM (sheet 'Lestaurtinib' of Supplementary Table 1),run:Lestaurtinib_03172_R2,Plate:MR031",0.0665 µM
same,potency estimated from few doses,"NUAK1; compound concentrations:100 nM and 1000 nM (sheet 'Lestaurtinib' of Supplementary Table 1),run:Lestaurtinib_03172_R3,Plate:MR031",0.0627 µM
same,potency estimated from few doses,"NUAK1; compound concentrations:100 nM and 1000 nM (sheet 'Lestaurtinib' of Supplementary Table 1),run:Lestaurtinib_03252_R1,Plate:MR032",0.0517 µM
same,potency estimated from few doses,"PAK4; compound concentrations:100 nM and 1000 nM (sheet 'Lestaurtinib' of Supplementary Table 1),run:Lestaurtinib_02339_R1,Plate:MR001",0.0327 µM
same,potency estimated from few doses,"PAK4; compound concentrations:100 nM and 1000 nM (sheet 'Lestaurtinib' of Supplementary Table 1),run:Lestaurtinib_02339_R2,Plate:MR001",0.0361 µM
same,potency estimated from few doses,"PAK4; compound concentrations:100 nM and 1000 nM (sheet 'Lestaurtinib' of Supplementary Table 1),run:Lestaurtinib_02364_R1,Plate:MR002",0.032 µM
same,potency estimated from few doses,"PAK4; compound concentrations:100 nM and 1000 nM (sheet 'Lestaurtinib' of Supplementary Table 1),run:Lestaurtinib_02364_R2,Plate:MR002",0.0329 µM
same,potency estimated from few doses,"PAK4; compound concentrations:100 nM and 1000 nM (sheet 'Lestaurtinib' of Supplementary Table 1),run:Lestaurtinib_02364_R3,Plate:MR002",0.0351 µM
same,potency estimated from few doses,"PAK4; compound concentrations:100 nM and 1000 nM (sheet 'Lestaurtinib' of Supplementary Table 1),run:Lestaurtinib_02367_R1,Plate:MR003",0.0297 µM
same,potency estimated from few doses,"PAK4; compound concentrations:100 nM and 1000 nM (sheet 'Lestaurtinib' of Supplementary Table 1),run:Lestaurtinib_02367_R2,Plate:MR003",0.0336 µM
same,potency estimated from few doses,"PAK4; compound concentrations:100 nM and 1000 nM (sheet 'Lestaurtinib' of Supplementary Table 1),run:Lestaurtinib_02367_R3,Plate:MR003",0.0358 µM
same,potency estimated from few doses,"PAK4; compound concentrations:100 nM and 1000 nM (sheet 'Lestaurtinib' of Supplementary Table 1),run:Lestaurtinib_02381_R1,Plate:MR004",0.031 µM
same,potency estimated from few doses,"PAK4; compound concentrations:100 nM and 1000 nM (sheet 'Lestaurtinib' of Supplementary Table 1),run:Lestaurtinib_02381_R3,Plate:MR004",0.03 µM
same,potency estimated from few doses,"PAK4; compound concentrations:100 nM and 1000 nM (sheet 'Lestaurtinib' of Supplementary Table 1),run:Lestaurtinib_02407_R2,Plate:MR005",0.0286 µM
same,potency estimated from few doses,"PAK4; compound concentrations:100 nM and 1000 nM (sheet 'Lestaurtinib' of Supplementary Table 1),run:Lestaurtinib_02407_R3,Plate:MR005",0.0345 µM
same,potency estimated from few doses,"PAK4; compound concentrations:100 nM and 1000 nM (sheet 'Lestaurtinib' of Supplementary Table 1),run:Lestaurtinib_02422_R1,Plate:MR006",0.0442 µM
same,potency estimated from few doses,"PAK4; compound concentrations:100 nM and 1000 nM (sheet 'Lestaurtinib' of Supplementary Table 1),run:Lestaurtinib_02422_R2,Plate:MR006",0.0202 µM
same,potency estimated from few doses,"PAK4; compound concentrations:100 nM and 1000 nM (sheet 'Lestaurtinib' of Supplementary Table 1),run:Lestaurtinib_02438_R2,Plate:MR008",0.0306 µM
same,potency estimated from few doses,"PAK4; compound concentrations:100 nM and 1000 nM (sheet 'Lestaurtinib' of Supplementary Table 1),run:Lestaurtinib_02443_R2,Plate:MR009",0.0319 µM
same,potency estimated from few doses,"PAK4; compound concentrations:100 nM and 1000 nM (sheet 'Lestaurtinib' of Supplementary Table 1),run:Lestaurtinib_02443_R3,Plate:MR009",0.0332 µM
same,potency estimated from few doses,"PAK4; compound concentrations:100 nM and 1000 nM (sheet 'Lestaurtinib' of Supplementary Table 1),run:Lestaurtinib_02482_R2,Plate:MR011",0.0362 µM
same,potency estimated from few doses,"PAK4; compound concentrations:100 nM and 1000 nM (sheet 'Lestaurtinib' of Supplementary Table 1),run:Lestaurtinib_02487_R2,Plate:MR012",0.0386 µM
same,potency estimated from few doses,"PAK4; compound concentrations:100 nM and 1000 nM (sheet 'Lestaurtinib' of Supplementary Table 1),run:Lestaurtinib_02487_R3,Plate:MR012",0.0391 µM
same,potency estimated from few doses,"PAK4; compound concentrations:100 nM and 1000 nM (sheet 'Lestaurtinib' of Supplementary Table 1),run:Lestaurtinib_02496_R1,Plate:MR013",0.033 µM
same,potency estimated from few doses,PAK4; [1],0.0306 µM
same,potency estimated from few doses,"PAK4; compound concentrations:100 nM and 1000 nM (sheet 'Lestaurtinib' of Supplementary Table 1),run:Lestaurtinib_02496_R3,Plate:MR013",0.0354 µM
same,potency estimated from few doses,"PAK4; compound concentrations:100 nM and 1000 nM (sheet 'Lestaurtinib' of Supplementary Table 1),run:Lestaurtinib_02566_R1,Plate:MR014",0.0279 µM
same,potency estimated from few doses,PAK4; [2],0.031 µM
same,potency estimated from few doses,PAK4; [3],0.0382 µM
same,potency estimated from few doses,"PAK4; compound concentrations:100 nM and 1000 nM (sheet 'Lestaurtinib' of Supplementary Table 1),run:Lestaurtinib_02572_R1,Plate:MR015",0.0261 µM
same,potency estimated from few doses,PAK4; [4],0.0379 µM
same,potency estimated from few doses,PAK4; [5],0.0274 µM
same,potency estimated from few doses,PAK4; [6],0.0329 µM
same,potency estimated from few doses,"PAK4; compound concentrations:100 nM and 1000 nM (sheet 'Lestaurtinib' of Supplementary Table 1),run:Lestaurtinib_02601_R2,Plate:MR018",0.0365 µM
same,potency estimated from few doses,"PAK4; compound concentrations:100 nM and 1000 nM (sheet 'Lestaurtinib' of Supplementary Table 1),run:Lestaurtinib_02601_R3,Plate:MR018",0.0323 µM
same,potency estimated from few doses,PAK4; [7],0.0354 µM
same,potency estimated from few doses,PAK4; [8],0.0356 µM
same,potency estimated from few doses,"PAK4; compound concentrations:100 nM and 1000 nM (sheet 'Lestaurtinib' of Supplementary Table 1),run:Lestaurtinib_02624_R1,Plate:MR020",0.0261 µM
same,potency estimated from few doses,PAK4; [9],0.031 µM
same,potency estimated from few doses,PAK4; [10],0.0329 µM
same,potency estimated from few doses,"PAK4; compound concentrations:100 nM and 1000 nM (sheet 'Lestaurtinib' of Supplementary Table 1),run:Lestaurtinib_02724_R3,Plate:MR021",0.033 µM
same,potency estimated from few doses,PAK4; [11],0.0386 µM
same,potency estimated from few doses,"PAK4; compound concentrations:100 nM and 1000 nM (sheet 'Lestaurtinib' of Supplementary Table 1),run:Lestaurtinib_02741_R2,Plate:MR023",0.0394 µM
same,potency estimated from few doses,PAK4; [12],0.0356 µM
same,potency estimated from few doses,PAK4; [13],0.0304 µM
same,potency estimated from few doses,PAK4; [14],0.0298 µM
same,potency estimated from few doses,"PAK4; compound concentrations:100 nM and 1000 nM (sheet 'Lestaurtinib' of Supplementary Table 1),run:Lestaurtinib_02765_R2,Plate:MR026",0.0365 µM
same,potency estimated from few doses,PAK4; [15],0.0365 µM
same,potency estimated from few doses,PAK4; [16],0.0278 µM
